# Measured values as given in PMC8384837, “Expanding the binding specificity for RNA recognition by a PUF domain”.
# Tests used:
# Test in all cases: yeast three-hybrid, YBZ-1, SC-Leu-His + 0.5 mM 3-AT, 4 days
# Conditions in all cases: tags: N-Gal4 AD-HA kept; label: inside an RPR1-promoter hybrid RNA with tandem MS2 sites; ssRNA
# PUM1 PUF domain R7-RRT = PUM1 PUF domain R7-RRT (Homo sapiens, UniProt Q14671 828-1176, S1079R;N1080R;E1083T)
# Method in brief: (§1)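 Pumilio-1 PUF domain libraries, randomized (NNK) at the three base-contacting residues of each repeat, were co-expressed with matching RNA elements from a centromeric plasmid in strain YBZ-1 (LexA–MS2 coat fusion, HIS3 reporter). Transformants were plated on SC-Leu (input) and SC-Leu-His + 0.5 mM 3-AT (selection) for four days, and repeat regions were PCR-amplified and Illumina-sequenced. The interaction score is the log2 change in variant frequency from input to selection, with pseudocount 1 where absent.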
# PUM1 PUF domain R1-AWR = PUM1 PUF domain R1-AWR (Homo sapiens, UniProt Q14671 828-1176, S863A;R864W;Q867R)
# Method in brief: as §1
# PUM1 PUF domain R1-NFV = PUM1 PUF domain R1-NFV (Homo sapiens, UniProt Q14671 828-1176, S863N;R864F;Q867V)
# Method in brief: as §1
# PUM1 PUF domain R7-GPR = PUM1 PUF domain R7-GPR (Homo sapiens, UniProt Q14671 828-1176, S1079G;N1080P;E1083R)
# Method in brief: as §1
# PUM1 PUF domain R7-QRR = PUM1 PUF domain R7-QRR (Homo sapiens, UniProt Q14671 828-1176, S1079Q;N1080R;E1083R)
# Method in brief: as §1
# PUM1 PUF domain R5-RSG = PUM1 PUF domain R5-RSG (Homo sapiens, UniProt Q14671 828-1176, C1007R;R1008S;Q1011G)
# Method in brief: as §1
# PUM1 PUF domain R8-RFS = PUM1 PUF domain R8-RFS (Homo sapiens, UniProt Q14671 828-1176, N1122R;Y1123F;Q1126S)
# Method in brief: as §1
# PUM1 PUF domain R6-QYG = target: T1, PUM1 PUF domain R6-QYG (Homo sapiens, UniProt Q14671 828-1176, N1043Q;Q1047G)
# T1 sequence: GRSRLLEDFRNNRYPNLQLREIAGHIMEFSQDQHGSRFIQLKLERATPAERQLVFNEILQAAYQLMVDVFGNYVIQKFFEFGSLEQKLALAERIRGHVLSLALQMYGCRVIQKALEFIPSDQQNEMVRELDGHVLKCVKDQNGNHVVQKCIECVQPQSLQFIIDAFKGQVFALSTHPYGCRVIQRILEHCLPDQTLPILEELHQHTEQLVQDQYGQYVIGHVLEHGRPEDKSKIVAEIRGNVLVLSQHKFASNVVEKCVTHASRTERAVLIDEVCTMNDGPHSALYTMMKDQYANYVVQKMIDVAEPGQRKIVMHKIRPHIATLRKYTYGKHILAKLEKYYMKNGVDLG
# Method in brief: as §1
# PUM1 PUF domain R3-IFL = PUM1 PUF domain R3-IFL (Homo sapiens, UniProt Q14671 828-1176, C935I;R936F;Q939L)
# Method in brief: as §1
# PUM1 PUF domain R3-KSD = PUM1 PUF domain R3-KSD (Homo sapiens, UniProt Q14671 828-1176, C935K;R936S;Q939D)
# Method in brief: as §1
sequence,measurement,setting,value
GGCUAGAACUAGUGGAUCCCCCGGCGCCCGGCGGCUCGAGCCCGGGUAAGUUUAAAUAGUCUGCAUGCCGCCGGGCGCCAUGCCUGCAGGUCGACUCUAGAAAACAUG,binding signal,PUM1 PUF domain R7-RRT,4.83 log2 enrichment (interaction score)
GGCUAGAACUAGUGGAUCCCCCGGCGCCCGGCGGCUCGAGCCCGGGUAAGUGUAAAUCGUCUGCAUGCCGCCGGGCGCCAUGCCUGCAGGUCGACUCUAGAAAACAUG,binding signal,PUM1 PUF domain R1-AWR,4.26 log2 enrichment (interaction score)
GGCUAGAACUAGUGGAUCCCCCGGCGCCCGGCGGCUCGAGCCCGGGUAAGUGUAAAUUGUCUGCAUGCCGCCGGGCGCCAUGCCUGCAGGUCGACUCUAGAAAACAUG,binding signal,PUM1 PUF domain R1-NFV,5.68 log2 enrichment (interaction score)
same,binding signal,PUM1 PUF domain R1-AWR,1.06 log2 enrichment (interaction score)
GGCUAGAACUAGUGGAUCCCCCGGCGCCCGGCGGCUCGAGCCCGGGUAAGUCUAAAUAGUCUGCAUGCCGCCGGGCGCCAUGCCUGCAGGUCGACUCUAGAAAACAUG,binding signal,PUM1 PUF domain R7-GPR,3.96 log2 enrichment (interaction score)
same,binding signal,PUM1 PUF domain R7-RRT,4.42 log2 enrichment (interaction score)
same,binding signal,PUM1 PUF domain R7-QRR,3.77 log2 enrichment (interaction score)
GGCUAGAACUAGUGGAUCCCCCGGCGCCCGGCGGCUCGAGCCCGGGUAAGUGUUAAUAGUCUGCAUGCCGCCGGGCGCCAUGCCUGCAGGUCGACUCUAGAAAACAUG,binding signal,PUM1 PUF domain R5-RSG,2.84 log2 enrichment (interaction score)
GGCUAGAACUAGUGGAUCCCCCGGCGCCCGGCGGCUCGAGCCCGGGUAAGUGUAAAUAGUCUGCAUGCCGCCGGGCGCCAUGCCUGCAGGUCGACUCUAGAAAACAUG,binding signal,PUM1 PUF domain R8-RFS,6.27 log2 enrichment (interaction score)
same,binding signal,PUM1 PUF domain R6-QYG,3.17 log2 enrichment (interaction score)
GGCUAGAACUAGUGGAUCCCCCGGCGCCCGGCGGCUCGAGCCCGGGUAAGUGUCAAUAGUCUGCAUGCCGCCGGGCGCCAUGCCUGCAGGUCGACUCUAGAAAACAUG,binding signal,PUM1 PUF domain R5-RSG,3.08 log2 enrichment (interaction score)
GGCUAGAACUAGUGGAUCCCCCGGCGCCCGGCGGCUCGAGCCCGGGUAAGUGUAAUUAGUCUGCAUGCCGCCGGGCGCCAUGCCUGCAGGUCGACUCUAGAAAACAUG,binding signal,PUM1 PUF domain R3-IFL,3.79 log2 enrichment (interaction score)
same,binding signal,PUM1 PUF domain R3-KSD,2.88 log2 enrichment (interaction score)
GGCUAGAACUAGUGGAUCCCCCGGCGCCCGGCGGCUCGAGCCCGGGUAAGCGUAAAUAGUCUGCAUGCCGCCGGGCGCCAUGCCUGCAGGUCGACUCUAGAAAACAUG,binding signal,PUM1 PUF domain R8-RFS,5.73 log2 enrichment (interaction score)
